Reference: PubChem BioAssay (Tox21)
Records with an inconclusive call do not appear. A number with no mark means an inactive call. Active and inactive are the calls of the source. Calls follow the shape of the dose curve; as a rule, active = well fitted cell-killing curve with a large enough effect in the repeat runs; inconclusive = weak or mixed curves, or effect the other way; inactive = flat fitted curve, though single readings scatter.

assay: cAMP Responsive Elements (CRE) small molecule antagonists, cell-based qHTS assay: qHTS cell viability counter screen (AID 2060913); settings: CRE-bla HEK293T viability, CellTiter-Glo luminescence, 5 h; series mostly up to 92.4 µM; viability change, negative = cytotoxic: at the top concentration; also: nearly all actives have a fitted effect of over 40% in size
Outline: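 Steps: cells plated and held 18 hrs at 37 C/5% CO2; compounds and NKH477 (0.25 uM final) added; 3 hrs incubation; reporter substrate read; CellTiter-Glo added to measure cytotoxicity by luminescence.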
% is scaled to controls: 0 for no effect and ±100 for the full control effect; potency is read from the fitted curve at half-maximal effect.

| Structure (SMILES) | viability change, negative = cytotoxic | Potency |
| --- | --- | --- |
| CCCCCCC(O)CCCCCCCCCCC(=O)OC (stereo not given) | 0.154% | – |
| c1ccc(CN(Cc2ccccc2)Cc2ccccc2)cc1 | -15.2% | – |
| COC(=O)c1cc(S(N)(=O)=O)ccc1OC | 0.207% [at 42.5 µM] | – |
| CCCCCCCO | – | inactive |
| OCC(CBr)(CBr)CBr | -8.37% | – |
| CCOC(=O)NCCOc1ccc(Oc2ccccc2)cc1 | 2.71% | – |
| CCOc1ccccc1OCCN[C@H](C)Cc1ccc(OC)c(S(N)(=O)=O)c1 | 1.78% [at 42.5 µM] | – |
| C=C(C)CCO | 7.42% | – |
| CSc1ccc2c(c1)N(CCC1CCCCN1C)c1ccccc1S2 (stereo not given) | – | 60.9 µM (active) |
| CCCCCCCCCCCCCCCCCC#N | 4.04% | – |
| C=C(C)C(=O)OCCC[Si](Cl)(Cl)Cl | 6.12% | – |
| C[C@H]1C[C@@H](O)CC(C)(C)C1 | 1.58% | – |
| CC1(C)[C@H]2CC[C@]1(C)[C@H](O)C2 | -6.44% | – |
| O=C1c2ccccc2C(=O)C1c1ccccc1 | -0.997% [at 42.5 µM] | – |
| CNC(=O)Nc1ccc(Cl)c(Cl)c1 | -5.94% | – |
| COC(=O)c1ccc(C=O)cc1 | – | inactive |
| Nc1cccc(S(=O)(=O)O)c1 | -0.003% | – |
| CCCCCC1=CCCC1=O | – | inactive |
| C1CN(SSN2CCOCC2)CCO1 | – | inactive |
| CCCCCOC(=O)CCCC | 5.07% | – |

| Structure (SMILES) | viability change, negative = cytotoxic | Potency |
| --- | --- | --- |
| O=C(O)Cc1ccccc1Nc1c(Cl)cccc1Cl | – | inactive |
| CCC/C=C(\C=O)CC | 0.0408% | – |
| N=C(N)N1CCc2ccccc2C1 | -0.283% [at 8.39 µM] | – |
| CNc1ccccc1 | -6.57% | – |
| C=C(C)C(=O)OCCCCCC | – | inactive |
| C[N+](C)(C)CCCCCCCCCC[N+](C)(C)C | 3.02% [at 42.5 µM] | – |
| CC1(C)C(=O)NC(=O)N1CO | -5.08% | – |
| Cc1cc(C)c(NC(=O)CN(CC(=O)O)CC(=O)O)c(C)c1Br | -0.584% [at 42.5 µM] | – |
| CC1(C)S[C@@H]2[C@H](N=CN3CCCCCC3)C(=O)N2[C@H]1C(=O)O | 2.58% [at 42.5 µM] | – |
| CCCCCCCCCC(C)C=O (stereo not given) | -2.19% | – |
| Nc1nc(N)c(-c2ccccc2)s1 | -4.99% [at 42.5 µM] | – |
| CN(C)c1ccc(C2(c3ccc(N(C)C)cc3)OC(=O)c3cc(N(C)C)ccc32)cc1 | -2.17% | – |
| Nc1nc(CC(=O)O)cs1 | -7.47% | – |
| CC(C)C(=O)c1ccccc1 | -0.173% | – |
| Oc1cc(Cl)cc(Cl)c1Cl | – | 55.8 µM (active) |
| CCCCC(CC)COC(=O)C(C#N)=C(c1ccccc1)c1ccccc1 (stereo not given) | -5.63% [at 42.5 µM] | – |
| CC(=O)NC(Cc1ccccc1)C(=O)O (stereo not given) | 9.67% [at 42.5 µM] | – |
| COc1cc(C(=O)NC2CCCNC2)cc(OC)c1OC (stereo not given) | 1.12% [at 42.5 µM] | – |
| C=CC(C)(CCC=C(C)C)OC=O (stereo not given) | -1.4% | – |
| CC(=O)c1nccs1 | – | inactive |
